From PubChem BioAssay (Tox21)
Results filed as inconclusive are left out. Calls of active or inactive are those of the source. Calls come from the whole dose curve.

target: Beta-2 adrenergic receptor (Homo sapiens) (UniProt P07550); assay: Adrenergic beta2 receptor (ADRB2) small molecule antagonists, cell-based qHTS assay (AID 1963592); details: CHO-ADRB2 cells, isoproterenol-stimulated cAMP HTRF ratio, 0.5 h; series mostly up to 92.4 µM; activity change, negative = inhibition: at the top concentration; note: nearly all actives have a fitted effect of over 50% in size
From the text: U.S. Tox21 Program National Center for Advancing Translational Sciences [NCATS] Division of Preclinical Innovation [DPI] U.S. Environmental Protection Agency [EPA] National Institutes of Environmental Health Sciences [NIEHS] National Toxicology Program [NTP] U.S. Food and Drug Administration [FDA] Tox21 Assay Overview: Beta adrenergic receptors (Beta-ARs) belong to the G-protein coupled receptor (GPCR) superfamily, includes three subtypes - beta1, beta2, and beta3. Beta1-AR is the predominant receptor subtype expressed in the heart, and beta2-AR is expressed in the kidney, lung, blood vessel and in the heart, and beta3 is found in the adipocytes. Beta1 and 2 ARs couple to Gs protein and elevate cyclic adenosine mono phosphate (cAMP), which activates protein kinase A and leads to the downstream signaling responsible for the physiological actions. Beta-AR agonists or antagonists are the most prescribed therapeutic agents for heart failure and asthma, and these were one of the first target receptors for the rational drug design. Tox21 10K compound library was screened using the cAMP-Gs dynamic assay (Cisbio Bioassays, Shelton, CT) to identify agonists/antagonists of the Gs-coupled human adrenergic, beta2 receptor (ADRB2) in the CHO-ADRB2 cell line (Codex BioSolutions, Inc. Gaithersburg, MD), which stably over-expresses ADRB2. The principle of cAMP-Gs dynamic assay is based on HTRF technology, which facilitates the fluorescence resonance energy transfer (FRET) between donor Europium cryptate and acceptor d2-labeled cAMP. The cAMP generated within cells competes with the red acceptor, d2-labled cAMP, for binding to the monoclonal anti-cAMP-cryptate (Europium donor). An increase in intracellular cAMP leads to the disruption of FRET signal, and the signal is inversely proportional to the cAMP concentration. Propranolol HCl (Sigma-Aldrich, St. Louis, MO) was used as a positive control in the screening.
Tox21 Assay Protocol Summary: CHO-ADRB2 cells were dispensed at 1,000/well in 4uL assay medium into white/solid 1536-well plates (Greiner Bio-One North America Inc., Monroe, NC) using a Multidrop Combi dispenser (ThermoFisher Scientific, Waltham, MA). The assay plates were incubated at 37C and 5% CO2 for an overnight (18-20hr). Then positive control and test compounds dissolved in DMSO were transferred to the assay plates at 23nL using a Pintool station (Wako, San Diego, CA). Following the compound and positive control transfer, 1uL agonist-stimulation mix containing 1nM Isoproterenol HCl, 100uM IBMX and 25uM Ro-20-1724 was added to each well of the assay plates using BioRAPTR Flying Reagent Dispenser (FRD, Beckman Coulter, Brea, CA). The assay plates were incubated at room temperature for 0.5hr. Then 2.5ul each d2-labled cAMP and anti-cAMP-cryptate solutions were added separately to each well of the assay plates using an FRD and the assay plates were incubated at room temperature for 1hr. The fluorescence signal was measured at two different wavelengths (665nm and 615nm) using an Envision plate reader (Perkin Elmer, Shelton, CT). Data were expressed as the ratio of 665 nm/615 nm.
% is set by controls: 0 for no effect and ±100 for the full control effect.

Chain of Beta-2 adrenergic receptor (Homo sapiens) (P07550 whole entry, looked up): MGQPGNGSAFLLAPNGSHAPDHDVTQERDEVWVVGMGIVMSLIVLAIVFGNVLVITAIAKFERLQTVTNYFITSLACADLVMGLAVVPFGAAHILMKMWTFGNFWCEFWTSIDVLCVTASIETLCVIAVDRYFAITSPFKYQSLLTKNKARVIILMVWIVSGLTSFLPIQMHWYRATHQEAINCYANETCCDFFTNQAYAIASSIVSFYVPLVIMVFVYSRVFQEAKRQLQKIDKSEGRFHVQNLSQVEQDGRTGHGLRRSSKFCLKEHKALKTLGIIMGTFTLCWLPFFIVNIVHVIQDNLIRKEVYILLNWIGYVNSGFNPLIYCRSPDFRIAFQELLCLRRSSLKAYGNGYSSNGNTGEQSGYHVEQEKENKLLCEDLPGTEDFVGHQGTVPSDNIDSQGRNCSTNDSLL

SMILES	activity change, negative = inhibition	Potency
CC(=O)N(c1onc(C)c1C)S(=O)(=O)c1ccc(N)cc1	-0.287% [at 42.5 µM] (inactive)	–
CC(C)NC(=O)c1ccccc1N	-2.33% (inactive)	–
CC1=C(CC(=O)O)c2cc(F)ccc2/C1=C\c1ccc(S(C)=O)cc1 (stereo not given)	–	inactive
CC(COC(=O)c1ccccc1)OC(=O)c1ccccc1 (stereo not given)	-2.07% (inactive)	–
CCOCOCC	-1.02% (inactive)	–
C[C@H]1C[C@H](O)c2ccsc2S1(=O)=O	8.82% [at 42.5 µM] (inactive)	–
CCCCCCOCCOCCO	–	inactive
COc1cccc(OC)c1	-0.809% (inactive)	–
C[C@@H]1CCC[C@H](C)N1CCCC(O)(c1ccccc1)c1ccccn1 (stereo not given in full)	-6.31% [at 42.5 µM] (inactive)	–
CCC(=O)OC(C)(C)C1CC=C(C)CC1 (stereo not given)	-10.3% (inactive)	–
CCO/C([O-])=N/c1c[n+](N2CCOCC2)no1	-0.601% [at 42.5 µM] (inactive)	–
CCOC(=S)SSC(=S)OCC	-9.14% (inactive)	–
Cc1ccc(S(=O)(=O)O)c(C)c1	-8.2% (inactive)	–
CC[C@]12CCCN3CCc4c(n(c5ccccc45)[C@@](O)(C(=O)OC)C1)[C@@H]32	–	inactive
Cc1ccc(C)o1	-1.06% (inactive)	–
N=C(N=C(N)N)N1CCOCC1	0.471% [at 42.5 µM] (inactive)	–
CCOCCC(=O)OCC	13.2% (inactive)	–
CCOC(=O)C(C)Oc1ccc(Oc2cnc3cc(Cl)ccc3n2)cc1 (stereo not given)	–	inactive
Nc1ncnc2c1ncn2Cc1c(F)cccc1Cl	-20.2% [at 42.5 µM] (inactive)	–
CC(C)(C)c1ccc(CCC=O)cc1	-0.665% (inactive)	–

SMILES	activity change, negative = inhibition	Potency
CC(C)(C)OC=O	1.76% (inactive)	–
C=COCCOCCOCCOC=C	-1.99% (inactive)	–
CCCCCCOC(=O)CC	4.6% (inactive)	–
O=c1[nH]c2ccc(Cl)cc2o1	-0.0383% (inactive)	–
c1c[nH]cn1	–	inactive
O=S(=O)(O)CO	7.66% (inactive)	–
CC(C)(C)C(=O)OCOC(=O)C1N2C(=O)CC2S(=O)(=O)C1(C)C (stereo not given)	-0.487% [at 42.5 µM] (inactive)	–
Cc1cccc(C)c1NC(=O)CC12CCCN1CCC2	1.44% [at 42.5 µM] (inactive)	–
O=C[C@H](O)[C@H](O)[C@H](O)CO	-8.65% (inactive)	–
CC(=O)[O][Al][O]C(C)=O	0.0594% (inactive)	–
O=C(Oc1ccccc1)c1ccc(O)cc1	–	inactive
COc1ccc2c(c1)CCCC2=O	4.2% [at 42.5 µM] (inactive)	–
CCOCCOCCOCCO	–	inactive
O=C1NCCN1CCO	-0.443% (inactive)	–
CC(CCC(=O)O)C(=O)O (stereo not given)	2.83% (inactive)	–
C[C@@H]1CCN(C(=O)[C@H](CCCN=C(N)N)NS(=O)(=O)c2cccc3c2NC[C@H](C)C3)[C@@H](C(=O)O)C1	-20.4% [at 42.5 µM] (inactive)	–
Cc1ccccc1C(=O)N1CC/C(=N\OS(=O)(=O)O)c2ccc(Cl)cc21	-6.03% [at 42.5 µM] (inactive)	–
NC(=O)NNC(N)=O	-1.89% (inactive)	–
O=Cc1ccccc1C=O	15.9% [at 42.5 µM] (inactive)	–
COC(=O)c1cc(Cl)ccc1NS(=O)(=O)C(F)(F)F	-0.708% [at 42.5 µM] (inactive)	–
